Read-out in assay [1]: TIMP metallopeptidase inhibitor 1 (TIMP1), TIMP1 (gene 7076)
As to the kind of experiment: BSK_MyoF_TIMP1: BioMAP Diversity Plus: MyoF Assay for TIMP metallopeptidase inhibitor 1 (TIMP1) Biomarker Activity (AID 2284269). As to conditions: primary human lung fibroblasts. An outline of the steps:
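Primary human lung fibroblasts, MyoF multiplex system; chemical exposure 24 h; TIMP-1 by ELISA; positive fitting direction vs DMSO control.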

Read-out in assay [2]: Matrix Metallopeptidase 1 (MMP1), MMP1 (gene 4312)
Kind of assay: BSK_BF4T_MMP1: BioMAP Diversity Plus: BF4T Assay for Matrix Metallopeptidase 1 (MMP1) Biomarker Activity (AID 2284270). The following applies: primary human bronchial epithelial cells with fibroblasts. An outline of the steps:
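MMP-1 quantified by ELISA in primary human bronchial epithelial/dermal fibroblast co-cultures, 24 hours post-dosing, with DMSO as baseline; parallel sulforhodamine B staining (560 nm) tracks overt cytotoxicity.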

Read-out in assay [3]: Matrix Metallopeptidase 3 (MMP3), MMP3 (gene 4314)
Kind of assay: BSK_BF4T_MMP3: BioMAP Diversity Plus: BF4T Assay for Matrix Metallopeptidase 3 (MMP3) Biomarker Activity (AID 2284271). The following applies: primary human bronchial epithelial cells with fibroblasts. An outline of the steps:
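MMP-3 level read by ELISA after 24 h chemical exposure of bronchial epithelial cell/dermal fibroblast co-cultures, fitted upward relative to DMSO. Parallel cultures stained with 0.1% SRB after TCA fixation gauge overt cytotoxicity.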

Read-out in assay [4]: Tissue plasminogen activator (tPA), PLAT (gene 5327)
As to the kind of experiment: BSK_BF4T_tPA: BioMAP Diversity Plus: BF4T Assay for Tissue plasminogen activator (tPA) Biomarker Activity (AID 2284272). As to conditions: primary human bronchial epithelial cells with fibroblasts. Put shortly:
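tPA level quantified by ELISA at 24 h post-treatment in bronchial epithelial/dermal fibroblast co-cultures, gain of signal scored against DMSO baseline. Parallel cultures stained with 0.1% SRB (560 nm) to flag overt cytotoxicity.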

Read-out in assay [5]: Plasminogen Activator Inhibitor-1 (PAI1), SERPINE1 (gene 5054)
Kind of assay: BSK_BF4T_PAI1: BioMAP Diversity Plus: BF4T Assay for Plasminogen Activator Inhibitor-1 (PAI1) Biomarker Activity (AID 2284273). The following applies: primary human bronchial epithelial cells with fibroblasts. Put shortly:
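PAI-1 levels quantified by ELISA 24 h post-dosing in bronchial epithelial cell plus dermal fibroblast cultures. Signal gain referenced to DMSO baseline. Sulforhodamine B total-protein staining of parallel wells checked cytotoxicity.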

Assay [6] in a line: BSK_BF4T_SRB: Viability Assessment in the BioMAP Diversity Plus: BF4T Assay (AID 2284274).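 As to AC50: measured 24 h after compound addition.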 As to conditions: primary human bronchial epithelial cells with fibroblasts. An outline of the steps:
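Cytotoxicity measured as total protein: cells fixed with 10% TCA, stained with 0.1% SRB, read at 560 nm. Bronchial epithelial/dermal fibroblast co-culture, 24 h after dosing, with positive-direction fitting relative to DMSO.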

Read-out in assay [7]: urokinase Plasminogen Activator (uPA), PLAU (gene 5328)
As to the kind of experiment: BSK_BF4T_uPA: BioMAP Diversity Plus: BF4T Assay for urokinase Plasminogen Activator (uPA) Biomarker Activity (AID 2284275). As to conditions: primary human bronchial epithelial cells with fibroblasts. Put shortly: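 uPA levels measured by ELISA at 24 hours in BF4T cultures (bronchial epithelial cells plus dermal fibroblasts) and compared with DMSO; cytotoxicity tracked in parallel cultures by sulforhodamine B staining.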

Read-out in assay [8]: Matrix Metallopeptidase 9 (MMP9), MMP9 (gene 4318)
Kind of assay: BSK_BF4T_MMP9: BioMAP Diversity Plus: BF4T Assay for Matrix Metallopeptidase 9 (MMP9) Biomarker Activity (AID 2284276). The following applies: primary human bronchial epithelial cells with fibroblasts. An outline of the steps: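 MMP-9 levels were measured by ELISA after 24 h exposure of bronchial epithelial cell/dermal fibroblast co-cultures, with DMSO as baseline. Parallel cultures were stained with 0.1% SRB after TCA fixation, read at 560 nm, to flag overt cytotoxicity.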

Read-out in assay [9]: Interleukin-8 (IL8), CXCL8 (gene 3576)
As to the kind of experiment: BSK_IMphg_IL8: BioMAP Diversity Plus: IMphg Assay for Interleukin-8 (IL8) Biomarker Activity (AID 2284277). The following applies: primary human endothelial cells with macrophages. An outline of the steps: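 IL-8 levels were measured by ELISA 24 h after dosing in primary human venular endothelial cell–macrophage cultures, referenced to DMSO; parallel SRB staining monitored overt cytotoxicity.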

Read-out in assay [10]: Intercellular Adhesion Molecule 1 (ICAM1), ICAM1 (gene 3383)
As to the kind of experiment: BSK_BE3C_ICAM1: BioMAP Diversity Plus: BE3C Assay for Intercellular Adhesion Molecule 1 (ICAM1) Biomarker Activity (AID 2284278).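 As to outcome: cell-surface ICAM-1 protein level quantified by ELISA.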 As to conditions: primary human bronchial epithelial cells. An outline of the steps: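 ELISA read-out of ICAM-1 on human lung bronchial epithelial primary cells, 24 h post-dosing; positive-direction curve fit, DMSO = baseline. SRB total-protein staining of parallel cultures flagged overt cytotoxicity.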

Read-out in assay [11]: Interferon-inducible T-cell alpha chemoattractant (ITAC), CXCL11 (gene 6373)
As to the kind of experiment: BSK_BE3C_ITAC: BioMAP Diversity Plus: BE3C Assay for Interferon-inducible T-cell alpha chemoattractant (ITAC) Biomarker Activity (AID 2284279). As to conditions: primary human bronchial epithelial cells. An outline of the steps: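 Steps: dose human bronchial epithelial cells with chemical; incubate 24 h; measure I-TAC by ELISA; fit endpoint in positive direction against DMSO control. Cytotoxicity was checked in parallel cultures by SRB staining at harvest.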

Read-out in assay [12]: Interleukin-8 (IL8), CXCL8 (gene 3576)
As to the kind of experiment: BSK_BE3C_IL8: BioMAP Diversity Plus: BE3C Assay for Interleukin-8 (IL8) Biomarker Activity (AID 2284280). As to conditions: primary human bronchial epithelial cells. Put shortly: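 Measured at 24 h after treatment, IL-8 from human primary bronchial epithelial cells is determined by ELISA, and the response is modelled as increasing relative to DMSO negative control.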

Read-out in assay [13]: Epidermal growth factor receptor (EGFR), EGFR (gene 1956)
As to the kind of experiment: BSK_BE3C_EGFR: BioMAP Diversity Plus: BE3C Assay for Epidermal growth factor receptor (EGFR) Biomarker Activity (AID 2284281). As to conditions: primary human bronchial epithelial cells. Put shortly:
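Measured 24 h after dosing in primary human bronchial epithelial cultures, EGFR was read by ELISA; gain of signal over DMSO control defined activity.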

Read-out in another assay: KRT18 (gene 3875)
As to the kind of experiment: BSK_BE3C_Keratin818: BioMAP Diversity Plus: BE3C Assay for Keratin 818 Biomarker Activity (AID 2284282). As to conditions: primary human bronchial epithelial cells. An outline of the steps: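 ELISA read-out of Keratin 8/18 in BE3C human bronchial epithelial cultures, 24 h post-dosing; positive-direction fit vs DMSO baseline.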

Read-out in assay [14]: Matrix Metallopeptidase 9 (MMP9), MMP9 (gene 4318)
Kind of assay: BSK_BE3C_MMP9: BioMAP Diversity Plus: BE3C Assay for Matrix Metallopeptidase 9 (MMP9) Biomarker Activity (AID 2284283). As to conditions: primary human bronchial epithelial cells. An outline of the steps:
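Cells were dosed, incubated 24 h, then assayed for MMP-9 by ELISA; activity was fitted upward against DMSO. The system used human lung primary bronchial epithelial cells, with SRB total-protein staining run alongside for cytotoxicity.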

Read-out in assay [15]: Plasminogen activator inhibitor-1 (PAI1), SERPINE1 (gene 5054)
As to the kind of experiment: BSK_CASM3C_PAI1: BioMAP Diversity Plus: CASM3C Assay for Plasminogen activator inhibitor-1 (PAI1) Biomarker Activity (AID 2284284). The following applies: primary human coronary artery smooth muscle cells.

Read-out in assay [16]: Monocyte Chemoattractant Protein-1 (MCP1), CCL2 (gene 6347)
As to the kind of experiment: BSK_hDFCGF_MCP1: BioMAP Diversity Plus: hDFCGF Assay for Monocyte Chemoattractant Protein-1 (MCP1) Biomarker Activity (AID 2284285). As to conditions: primary human foreskin fibroblasts. An outline of the steps:
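MCP-1 ELISA readout was taken 24 hours after dosing primary human dermal fibroblasts in the hDFCGF system, with DMSO as baseline. Parallel sulforhodamine B staining of total protein tracked overt cytotoxicity.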

Read-out in assay [17]: Vascular cell adhesion molecule 1 (VCAM1), VCAM1 (gene 7412)
As to the kind of experiment: BSK_IMphg_VCAM1: BioMAP Diversity Plus: IMphg Assay for Vascular cell adhesion molecule 1 (VCAM1) Biomarker Activity (AID 2284286). As to conditions: primary human endothelial cells with macrophages. An outline of the steps:
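ELISA read-out of VCAM-1 on venular endothelial cell/macrophage co-cultures at 24 h post-treatment, with DMSO as baseline and positive-direction fitting. Parallel sulforhodamine B total-protein staining (560 nm) served as the overt cytotoxicity measure.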

Read-out in assay [18]: Intercellular Adhesion Molecule 1 (ICAM1), ICAM1 (gene 3383)
As to the kind of experiment: BSK_hDFCGF_ICAM1: BioMAP Diversity Plus: hDFCGF Assay for Intercellular Adhesion Molecule 1 (ICAM1) Biomarker Activity (AID 2284287). The following applies: primary human foreskin fibroblasts. An outline of the steps: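 ICAM-1 ELISA readout 24 h after dosing, DMSO as baseline, in human dermal foreskin fibroblast cultures. Cytotoxicity checked in parallel wells by SRB staining (0.1% SRB, 10% TCA fixation, 560 nm).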

Read-out in a further assay: CD40, CD40 (gene 958)
Kind of assay: BSK_IMphg_CD40: BioMAP Diversity Plus: IMphg Assay for CD40 Biomarker Activity (AID 2284288). As to conditions: primary human endothelial cells with macrophages. Put shortly: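 ELISA read-out of cell-surface CD40 at 24 h in human venular endothelial cell/macrophage co-cultures. Activity fitted in the positive direction against DMSO; parallel SRB staining (560 nm) gauges overt cytotoxicity.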

SMILES strings stand for the structures. “And” between values parts separate entries of the source, which are not always exact repeats. Equal entries are not always repeated. The source holds several records for some structures; these can differ, active in one and inactive in another. The source made the active and inactive calls. The calls were made as follows: active = hit-call score of the fitted dose curve at least 0.9, where 1 is the maximum; inactive = score below 0.9.

With `Oc1c(Cl)c(Cl)c(Cl)c(Cl)c1Cl`, the half-maximal activity concentration (AC50) (commonly the concentration at which the activity in the assay is half-maximal) in assay [1] is 9.53 µM (active).

Consider `O=S(=O)(O)C(F)(F)C(F)(F)C(F)(F)C(F)(F)F`, for which the outcome in assay [1], in assay [2], in assay [3], in assay [4], in [5] and in [6] was inactive. Further, the outcome in assay [7], in assay [8], in assay [10], in assay [11], in [12] and in assay [13] was inactive. The result (in the assay with KRT18 (gene 3875); in assay [14]; in assay [15]; in assay [16]; in [17]; in [18]) was inactive. Further, in the assay with CD40, CD40 (gene 958), the result was inactive. The AC50 in assay [9] is 30 µM (active) and 33.4 µM (active).

With `COc1ccc(O)c(C(C)(C)C)c1`, the outcome (in assay [10]; in [11]; in [12]; in assay [13]; with KRT18 (gene 3875); in [14]) was inactive. For the same compound, the result in assay [15], in [16] and in assay [18] was inactive.

As for `Sc1ccccc1`, in assay [1], the outcome was inactive.

In the case of `NS(=O)(=O)C(F)(F)C(F)(F)C(F)(F)C(F)(F)C(F)(F)C(F)(F)C(F)(F)C(F)(F)F`, the half-maximal activity concentration (AC50) in assay [1] was 35.1 µM (active) and 21.5 µM (active); in assay [3] it was 52.2 µM (active) and 49.7 µM (active); in [4], 51.4 µM (active) and 55 µM (active); in [5], 44 µM (active) and 45.9 µM (active); in [6] it was 45 µM (active) and 47.5 µM (active); in assay [7] it was 48.2 µM (active) and 44.3 µM (active). The AC50 in assay [8] is 23.3 µM (active) and 34 µM (active); in assay [9], 52.1 µM (active) and 14.9 µM (active); in [10], 55 µM (active) and 53 µM (active); in [11], 43.2 µM (active) and 36.9 µM (active); in assay [12] it was 24.3 µM (active) and 11.4 µM (active); in assay [13] it was 25.1 µM (active) and 38 µM (active). Further, the half-maximal activity concentration (AC50) was 46.9 µM (active) and 48 µM (active) in the assay with KRT18 (gene 3875); 30 µM (active) in assay [14]; 21.7 µM (active) and 17.3 µM (active) in [16]; 47.3 µM (active) and 56.6 µM (active) in [17]; 12.1 µM (active) and 15.7 µM (active) in assay [18]; 31.8 µM (active) and 25.7 µM (active) with CD40, CD40 (gene 958). Besides, the result in assay [2] and in [15] was inactive.

`O=C(O)C(F)(F)C(F)(F)C(F)(F)C(F)(F)C(F)(F)C(F)(F)C(F)(F)C(F)(F)F`: the outcome in [1], in assay [13], in [15], in assay [16], in assay [17] and in [18] was inactive. In addition, the half-maximal activity concentration (AC50) is 48.4 µM (active) and 51.1 µM (active) in assay [2]; 47.4 µM (active) and 55.2 µM (active) in assay [3]; 35.6 µM (active) and 27.7 µM (active) in assay [4]; 47.5 µM (active) and 46.2 µM (active) in [5]; 43.3 µM (active) and 44 µM (active) in assay [6]; 50.3 µM (active) and 54.7 µM (active) in [7]. Besides, the concentration at half-maximal activity (AC50) is 44.2 µM (active) and 45.2 µM (active) in [8]; 15.8 µM (active) and 5.94 µM (active) in [9]; 56.4 µM (active) and 54.7 µM (active) in assay [10]; 49.1 µM (active) and 56 µM (active) in assay [11]; 23.3 µM (active) and 24.3 µM (active) in assay [12]; 30 µM (active) and 47.6 µM (active) in the assay with KRT18 (gene 3875). The AC50 in assay [14] was 54 µM (active) and 56.6 µM (active); in assay [17], 30 µM (active); with CD40, CD40 (gene 958), 30 µM (active) and 44.9 µM (active).

The record behind these values is PubChem BioAssay (EPA / NIEHS).
